PubChem BioAssay AID1159580 (chemical genetic matrix, 2015)
Screen size: about 5,500 compounds; about 2,000 (36%) were called active. Inconclusive results (about 18%) are left out. Rule as the data show it: active = normalized growth mostly below about 0.91 (no sharp cut-off); inconclusive = no clear call, values can overlap the other calls; inactive = mostly above about 0.92. The list shows a part of the results.

Assay: chemical genetic growth profiling, strain panel (AID 1159580);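 also: tested at 20 µM; growth read once vehicle control cultures reached saturation at 30 °C; 1 = growth at the plate median or of vehicle wells; lower values mean less growth of the strain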
Conditions: growth OD
[1] = S. cerevisiae deletion strains, locus YAL013W, strain DEP1, stronger effect = lower value
[2] = S. cerevisiae deletion strains, locus YBR229C, strain ROT2, stronger effect = lower value
[3] = S. cerevisiae deletion strains, locus YCL061C, strain MRC1, stronger effect = lower value
[4] = S. cerevisiae deletion strains, locus YDL101C, strain DUN1, stronger effect = lower value
[5] = S. cerevisiae deletion strains, locus YDL134C, strain PPH21, stronger effect = lower value
[6] = S. cerevisiae deletion strains, locus YDR150W, strain NUM1, stronger effect = lower value
[7] = S. cerevisiae deletion strains, locus YEL061C, strain CIN8, stronger effect = lower value
[8] = S. cerevisiae deletion strains, locus YGR078C, strain PAC10, stronger effect = lower value
[9] = S. cerevisiae deletion strains, locus YHR030C, strain SLT2, stronger effect = lower value
[10] = S. cerevisiae deletion strains, locus YHR087W, strain rtc3, stronger effect = lower value
[11] = S. cerevisiae deletion strains, locus YJL187C, strain SWE1, stronger effect = lower value
[12] = S. cerevisiae deletion strains, locus YJR043C, strain POL32, stronger effect = lower value
[13] = S. cerevisiae deletion strains, locus YJR075W, strain HOC1, stronger effect = lower value
[14] = S. cerevisiae deletion strains, locus YLR039C, strain RIC1, stronger effect = lower value
[15] = S. cerevisiae deletion strains, locus YLR058C, strain SHM2 (second series), stronger effect = lower value
[16] = S. cerevisiae deletion strains, locus YLR085C, strain ARP6, stronger effect = lower value
[17] = S. cerevisiae deletion strains, locus YLR262C, strain YPT6, stronger effect = lower value
[18] = S. cerevisiae deletion strains, locus YML094W, strain GIM5, stronger effect = lower value
[19] = S. cerevisiae deletion strains, locus YMR219W, strain ESC1, stronger effect = lower value
[20] = S. cerevisiae deletion strains, locus YNL153C, strain GIM3, stronger effect = lower value
[21] = S. cerevisiae deletion strains, locus YNL298W, strain CLA4 (second series), stronger effect = lower value
[22] = S. cerevisiae deletion strains, locus YNL322C, strain KRE1, stronger effect = lower value
[23] = S. cerevisiae deletion strains, locus YNR030W, strain Alg12, stronger effect = lower value
[24] = S. cerevisiae deletion strains, locus YPL055C, strain LGE1, stronger effect = lower value
[25] = S. cerevisiae deletion strains, locus YPL241C, strain CIN2, stronger effect = lower value
[26] = S. cerevisiae deletion strains, locus YPR135W, strain CTF4, stronger effect = lower value
[27] = S. cerevisiae strains, strain wild type, stronger effect = lower value
[28] = S. cerevisiae deletion strains, locus YMR263W, strain SAP30, stronger effect = lower value
[29] = S. cerevisiae deletion strains, locus YMR307W, strain GAS1, stronger effect = lower value

Measured: normalized growth

S=c1nccc(-c2ccc(Cl)cc2)[nH]1
active: [1] 0.881 | [2] 0.861 | [3] 0.84 | [4] 0.844 | [5] 0.882 | [7] 0.904 | [8] 0.831 | [12] 0.818 | S. cerevisiae deletion strains, locus YKL190W, strain CNB1, stronger effect = lower value 0.849 | [16] 0.413 | [19] 0.918 | [20] 0.895 | [21] 0.76 | [23] 0.694 | S. cerevisiae deletion strains, locus YOL006C, strain TOP1, stronger effect = lower value 0.36 | [24] 0.631 | [25] 0.748 | [26] 0.554 | [27] 0.882
inactive: [6] 1.04 | [9] 0.722 | [10] 0.912 | [11] 0.969 | [13] 0.949 | [14] 1.01 | [15] 0.957 | [17] 1.05 | [18] 0.879 | [22] 0.988

COC(=O)CSc1nc2ccc(Cl)cc2s1
active: [9] 0.491 | [15] 0.932 | [16] 0.744 | [25] 1.18 [resistant]
inactive: [1] 0.964 | [2] 0.932 | [4] 0.906 | [6] 1.02 | [7] 0.96 | [8] 0.958 | [10] 0.942 | [11] 0.949 | [12] 0.977 | [13] 0.955 | [14] 0.842 | [17] 0.891 | [18] 0.901 | [19] 0.962 | [28] 1 | [29] 1.15 | [20] 0.962 | [21] 0.877 | [22] 0.959 | [23] 0.975 | [24] 0.92 | [26] 0.685

COC(=O)CSc1ncnc2c(C)csc12
inactive: [1] 0.989 | [2] 0.998 | [4] 0.959 | [5] 0.973 | [6] 0.948 | [7] 0.978 | [8] 0.988 | [9] 0.802 | [10] 0.998 | [12] 0.973 | [13] 0.974 | [14] 0.958 | [15] 0.995 | [16] 0.9 | [17] 0.985 | [18] 0.949 | [19] 1 | [28] 0.981 | [29] 0.903 | [20] 0.994 | [21] 0.945 | [22] 1 | [23] 0.981 | [24] 0.953 | [25] 0.986 | [26] 0.818

O=C1NN=C2C3CC4CC12CC1(C3)C(=O)NN=C41
inactive: [1] 0.992 | [2] 0.999 | [4] 1 | [5] 1.01 | [6] 1 | [7] 0.997 | [8] 1.01 | S. cerevisiae deletion strains, locus YGR229C, strain SMI1, stronger effect = lower value 1 | [9] 1.03 | [10] 0.974 | [12] 1.02 | [13] 1.02 | [14] 1.05 | [15] 1 | [16] 0.989 | [17] 1.03 | [18] 0.974 | [19] 1 | [28] 0.974 | [20] 1.02 | [21] 0.983 | [22] 1.02 | [23] 0.978 | [24] 0.981 | [25] 0.998 | [26] 1.01 | [27] 0.999

C=CC1C2=CCOC(=O)C2=COC1OC1OC(CO)C(O)C(O)C1O (stereo not given)
inactive: S. cerevisiae deletion strains, locus YAL021C, strain ccr4, stronger effect = lower value 1.02 | S. cerevisiae deletion strains, locus YAL026C, strain drs2, stronger effect = lower value 1.02 | S. cerevisiae deletion strains, locus YAL030W, strain snc1, stronger effect = lower value 1.02 | S. cerevisiae deletion strains, locus YBL061C, strain skt5, stronger effect = lower value 1.01 | S. cerevisiae deletion strains, locus YBR009C, strain hhf1, stronger effect = lower value 1.02 | S. cerevisiae deletion strains, locus YBR023C, strain chs3, stronger effect = lower value 1.01 | S. cerevisiae deletion strains, locus YBR171W, strain sec66, stronger effect = lower value 1.02 | S. cerevisiae deletion strains, locus YBR231C, strain swc5, stronger effect = lower value 1.02 | S. cerevisiae deletion strains, locus YBR279W, strain paf1, stronger effect = lower value 1.01 | S. cerevisiae deletion strains, locus YCL011C, strain gbp2, stronger effect = lower value 1.02 | S. cerevisiae deletion strains, locus YCL016C, strain dcc1, stronger effect = lower value 1.01 | [3] 1.02 | S. cerevisiae deletion strains, locus YCL069W, strain vba3, stronger effect = lower value 1.02 | S. cerevisiae deletion strains, locus YCR088W, strain abp1, stronger effect = lower value 1.02 | S. cerevisiae deletion strains, locus YDL005C, strain med2, stronger effect = lower value 1.01 | S. cerevisiae deletion strains, locus YDL040C, strain nat1, stronger effect = lower value 1.02 | S. cerevisiae deletion strains, locus YDR001C, strain nth1, stronger effect = lower value 1.02 | S. cerevisiae deletion strains, locus YDR069C, strain doa4, stronger effect = lower value 1.02 | S. cerevisiae deletion strains, locus YDR137W, strain rgp1, stronger effect = lower value 1.08 | S. cerevisiae deletion strains, locus YDR159W, strain sac3, stronger effect = lower value 1.02 | S. cerevisiae deletion strains, locus YDR195W, strain ref2 1.01 | S. cerevisiae deletion strains, locus YDR297W, strain sur2, stronger effect = lower value 1.02 | S. cerevisiae deletion strains, locus YDR334W, strain swr1, stronger effect = lower value 1.02 | S. cerevisiae deletion strains, locus YDR335W, strain msn5, stronger effect = lower value 1.02 | S. cerevisiae deletion strains, locus YDR392W, strain spt3, stronger effect = lower value 1.02 | S. cerevisiae deletion strains, locus YEL003W, strain gim4, stronger effect = lower value 1.02 | S. cerevisiae deletion strains, locus YEL037C, strain rad23, stronger effect = lower value 1.02 | S. cerevisiae deletion strains, locus YEL061C, strain CIN8 (second series), stronger effect = lower value 1.03 | S. cerevisiae deletion strains, locus YER015W, strain faa2, stronger effect = lower value 1.01 | S. cerevisiae deletion strains, locus YER016W, strain bim1, stronger effect = lower value 1.02 | S. cerevisiae deletion strains, locus YER111C, strain swi4, stronger effect = lower value 1.01 | S. cerevisiae deletion strains, locus YER155C, strain BEM2 (second series), stronger effect = lower value 1.05 | S. cerevisiae deletion strains, locus YFR010W, strain ubp6, stronger effect = lower value 1.03 | S. cerevisiae deletion strains, locus YGL167C, strain pmr1, stronger effect = lower value 1.02 | S. cerevisiae deletion strains, locus YGL173C, strain kem1, stronger effect = lower value 1.02 | S. cerevisiae deletion strains, locus YGL227W, strain vid30, stronger effect = lower value 1.03 | S. cerevisiae deletion strains, locus YGL240W, strain doc1, stronger effect = lower value 1.02 | S. cerevisiae deletion strains, locus YGL253W, strain hxk2, stronger effect = lower value 1.03 | S. cerevisiae deletion strains, locus YHR013C, strain ard1, stronger effect = lower value 1.04 | S. cerevisiae deletion strains, locus YHR027C, strain rpn1, stronger effect = lower value 1.02 | S. cerevisiae deletion strains, locus YHR142W, strain chs7, stronger effect = lower value 1.04 | S. cerevisiae deletion strains, locus YJL092W, strain hpr5, stronger effect = lower value 1.01 | S. cerevisiae deletion strains, locus YJL095W, strain BCK1 (second series), stronger effect = lower value 1.02 | S. cerevisiae deletion strains, locus YJL115W, strain asf1, stronger effect = lower value 1.03 | S. cerevisiae deletion strains, locus YJL129C, strain trk1, stronger effect = lower value 1.04 | S. cerevisiae deletion strains, locus YJL154C, strain vps35, stronger effect = lower value 1.01 | S. cerevisiae deletion strains, locus YJL164C, strain tpk1, stronger effect = lower value 1.02 | S. cerevisiae deletion strains, locus YJL166W, strain qcr8, stronger effect = lower value 1.02 | [11] 1.02 | S. cerevisiae deletion strains, locus YKL160W, strain elf1, stronger effect = lower value 1.01 | S. cerevisiae deletion strains, locus YKR026C, strain gcn3, stronger effect = lower value 1.02 | S. cerevisiae deletion strains, locus YKR091W, strain srl3, stronger effect = lower value 1.02 | S. cerevisiae deletion strains, locus YLL001W, strain dnm1, stronger effect = lower value 1.02 | S. cerevisiae deletion strains, locus YLL026W, stronger effect = lower value 1.01 | S. cerevisiae deletion strains, locus YLL041C, strain sdh2, stronger effect = lower value 1.02 | S. cerevisiae deletion strains, locus YLR027C, strain aat2, stronger effect = lower value 1.01 | S. cerevisiae deletion strains, locus YLR221C, strain rsa3, stronger effect = lower value 1.02 | S. cerevisiae deletion strains, locus YLR258W, strain gsy2, stronger effect = lower value 1.01 | S. cerevisiae deletion strains, locus YLR262C, strain YPT6 (second series), stronger effect = lower value 1.03 | S. cerevisiae deletion strains, locus YLR320W, strain mms22, stronger effect = lower value 1.03 | S. cerevisiae deletion strains, locus YLR342W, strain FKS1, stronger effect = lower value 1 | S. cerevisiae deletion strains, locus YLR357W, strain rsc2, stronger effect = lower value 1 | S. cerevisiae deletion strains, locus YLR370C, strain arc18, stronger effect = lower value 1.03 | S. cerevisiae deletion strains, locus YLR384C, strain iki3, stronger effect = lower value 1.01 | S. cerevisiae deletion strains, locus YML120C, strain ndi1, stronger effect = lower value 1.02 | S. cerevisiae deletion strains, locus YMR058W, strain fet3, stronger effect = lower value 1.02 | S. cerevisiae deletion strains, locus YMR125W, strain sto1, stronger effect = lower value 1.03 | S. cerevisiae deletion strains, locus YMR129W, stronger effect = lower value 1.02 | S. cerevisiae deletion strains, locus YMR205C, strain PFK2, stronger effect = lower value 1.03 | S. cerevisiae deletion strains, locus YMR231W, strain pep5, stronger effect = lower value 1.03 | S. cerevisiae deletion strains, locus YNL071W, strain lat1, stronger effect = lower value 1.02 | S. cerevisiae deletion strains, locus YNL209W, strain ssb2, stronger effect = lower value 1.01 | S. cerevisiae deletion strains, locus YNL248C, strain rpa49, stronger effect = lower value 1.05 | S. cerevisiae deletion strains, locus YNL322C, strain KRE1 (second series), stronger effect = lower value 1.02 | S. cerevisiae deletion strains, locus YNR049C, strain mso1, stronger effect = lower value 1.01 | S. cerevisiae deletion strains, locus YOR001W, strain rrp6, stronger effect = lower value 1.01 | S. cerevisiae deletion strains, locus YOR070C, strain gyp1, stronger effect = lower value 1.02 | S. cerevisiae deletion strains, locus YOR080W, strain dia2, stronger effect = lower value 1.02 | S. cerevisiae deletion strains, locus YOR083W, strain WHI5, stronger effect = lower value 1.01 | S. cerevisiae deletion strains, locus YOR106W, strain vam3, stronger effect = lower value 1.02 | S. cerevisiae deletion strains, locus YOR265W, strain rbl2, stronger effect = lower value 1.01 | S. cerevisiae deletion strains, locus YOR270C, strain vph1, stronger effect = lower value 1.11 | S. cerevisiae deletion strains, locus YOR290C, strain snf2, stronger effect = lower value 1.02 | S. cerevisiae deletion strains, locus YPL051W, strain arl3, stronger effect = lower value 1.01 | S. cerevisiae deletion strains, locus YPL078C, strain atp4, stronger effect = lower value 1.04 | S. cerevisiae deletion strains, locus YPL106C, strain sse1, stronger effect = lower value 1.02 | S. cerevisiae deletion strains, locus YPL240C, strain hsp82, stronger effect = lower value 1
